Drawing on article PMC12136788, this text covers binding signal for 14 molecules.

B1: 24817595_24818005_4380_CDS_ENSG00000090905_ENST00000315183|human|control|control (ssRNA)
RNA: GGGAGUUCUACAGUCCGACGAUCCUGAUGGAGUGGCUGCUGCUGAGAUGGUGGAGUCUGCUGCUUCACCAACAGGUUUGGAUCAAGUUGACGAGAUUGUUGCAUCAUUUGCUGCUGCACACUAAGAGGUCGACCCUGCUGGUCCAACAGAGGAUUGAGCAUCA
B2: chr10:33190432:33190433:-_ENSG00000150093_ENST00000302278|hu_mus|hu_hu_hu_mus_True|1_48 (ssRNA)
RNA: GGGAGUUCUACAGUCCGACGAUCUACAUUUUCCAAACCUGCAUGUGAAUAAAACCCUGGCCACAGAGCCCCAAAACUACCCUACUGUGACUAUGGAGCUGCUGCUGUGAGCUUGGUGUUGCAAAAUCCGCCUGAGUCAGUACUCAACAGAGGAUUGAGCAUCA
B3: 17505014_17509309_214_5pUTR_ENSMUSG00000019370_ENSMUST00000019514|mouse|control|control (ssRNA)
RNA: GGGAGUUCUACAGUCCGACGAUCCAUGGCGAGGCACCGGUAUCCGGAGCUCGGGGAUCGAGGUUACUCUGGCGGCGGCAGCAGCUGCAGCAGCUCGAGCUCCGCCGCGCGUCCGCGCCUCCACACUCUUUGCCCGCAGCGCGCCAACAGAGGAUUGAGCAUCA
B4: chr8:80553714:80553715:+_ENSG00000104435_ENST00000220876|hu_mus|motif|central (ssRNA)
RNA: GGGAGUUCUACAGUCCGACGAUCAGCCUCCAGCUUUUUCUGAAUCUCCUCCAGAGACAGGUCUUUCUUCUUUGGAGAAGCGGGAGUUCGUGGAGCUUCUGAGAUGGGAGAUGGUGGCUUCAAGAUCAGCUCAAAAGCCUGGCCCAACAGAGGAUUGAGCAUCA
B5: chr11:100577090:100577091:-_ENSMUSG00000019173_ENSMUST00000107364|mus_hu|motif|central (ssRNA)
RNA: GGGAGUUCUACAGUCCGACGAUCCUGCACUGACCCCACUGUCCCCAUAUACAAGGGUUGGGGGGCAAGAGCAUGUGGCGGCUCCCAGCAAGGGAAAAUGGGAGAGCAGUAGAAAGGGGAGGAAGUGGGAAGAGCAGAAGAUCACAACAGAGGAUUGAGCAUCA
B6: chr1:89687925:89687926:+_ENSMUSG00000026289_ENSMUST00000027512|mus_hu|FALSE|FALSE (ssRNA)
RNA: GGGAGUUCUACAGUCCGACGAUCCCAGGACAGGGCUGCAGGAGCCCAUGUGCUUCUUCUGAGGAGGGCACUGGGGUCCUCCCAGCCCUGAGAGCCCCGUCAGUACUGUGCCCACAGCACAGCUUUGCAUCCUUUGUCCACACUCAACAGAGGAUUGAGCAUCA
B7: chr3:33038425:33038426:-_ENSG00000170266_ENST00000307363|hu_mus|FALSE|FALSE (ssRNA)
RNA: GGGAGUUCUACAGUCCGACGAUCGGUGGGAGGUCAGGCAAGGCGGGGCUGCAAAGUCACCAGCAGGGUACACACAUUCCAGAAAUGUAGCUUCCAUUCUAGCACAACAAAGGUGAUCCGUGUAACCAGAGUAGAGCUGUGCUCCAACAGAGGAUUGAGCAUCA
B8: 105885974_105886094_2527_3pUTR_ENSG00000135966_ENST00000393359|human|control|control (ssRNA)
RNA: GGGAGUUCUACAGUCCGACGAUCCAGCAGCGUGUGAAAGAGUUGCUGGCGGUGGGGUGGGUCUCGGCCCUCGGAGCACCACAGGCAGUAGUCCUCGGCCGCUGCAAAGUCCUGCAGCUCGUGCACCAGGAUAUGCAGCGCCUUCAACAGAGGAUUGAGCAUCA
B9: chr11:30000241:30000242:-_ENSMUSG00000020315_ENSMUST00000011877|mus_hu|motif|central (ssRNA)
RNA: GGGAGUUCUACAGUCCGACGAUCUAUUUCCAACACAGCCUCACAAAAUUGAGGAACAGUUUAAAUACUGAGAUCGGAUCGGUAUAAUUUCAUUAAAAAAAAAAUCUGGCCUUCCCUCUGCACCUCAAACUUUUGUAACUUGGACAACAGAGGAUUGAGCAUCA
B10: chr10:112657927:112657928:+_ENSG00000150593_ENST00000280154|hu_hu|FALSE|FALSE (ssRNA)
RNA: GGGAGUUCUACAGUCCGACGAUCCAGAAAUGCCUUGUACCCAAAACAAGUGCUUAAAAAAAAAAAAAAAAAAAACUUGUGCUAACAACUCUUACAAUUCAGAUAUAUAUUUUUAUAACAUCUAAGACUGCAAGAGUUCUUAUACAACAGAGGAUUGAGCAUCA
B11: chr10:112657927:112657928:+_ENSG00000150593_ENST00000280154|hu_hu|motif|central (ssRNA)
RNA: B10 RNA with U82G, A83G
B12: chr11:30000241:30000242:-_ENSMUSG00000020315_ENSMUST00000011877|mus_hu|FALSE|FALSE (ssRNA)
RNA: B9 RNA with G75U, G76A, G80U, G81A
B13: chr17:65740002:65740003:+_ENSG00000130935_ENST00000581375|hu_hu|hu_hu_hu_mus_False|8_8 (ssRNA)
RNA: GGGAGUUCUACAGUCCGACGAUCAACAAAUCUUUCUUCCCUGGACGAACAGGAAGAUUCAUAUUAAAAAAAAUAUAUAUCCAUCAAGUUAGGUGUGGUGGCCACACCUUUACUCCCAGCACUUUGGGAAUAUAAUCUCUGAGUCAACAGAGGAUUGAGCAUCA
B14: chr18:77179482:77179483:+_ENSMUSG00000090000_ENSMUST00000026487|mus_mus|FALSE|FALSE (ssRNA)
RNA: GGGAGUUCUACAGUCCGACGAUCAAGUAUGCUCCAAUCCGGGAGUGCUCCUGCCUCUGAUAAUCUGAUCUACAAGUGCAACUACAAUUAAAAAAAAAAAAAAAUCAGAUAGAUAGAAACUCUGGUUUUAUUGUCAACUUUACUCAACAGAGGAUUGAGCAUCA

Substitutions are numbered along the chain they refer to. In all, about 24,000 sequences were measured (“enrichment r”: median about 0.99, highest 2% from about 3.7 on). The list comes from a sample in which the highest values are over-represented; it also holds similar and randomly drawn sequences.

In the experiment the target is T1, UNK ZnF1-3 (human, UniProt Q9C0B0 31-174).
T1 sequence: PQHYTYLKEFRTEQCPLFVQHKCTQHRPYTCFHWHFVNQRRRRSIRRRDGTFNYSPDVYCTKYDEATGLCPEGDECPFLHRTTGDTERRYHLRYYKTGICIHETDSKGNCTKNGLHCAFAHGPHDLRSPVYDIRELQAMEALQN
The experiment in a line: nsRBNS (natural sequence RNA bind-n-seq); RBNS binding buffer (assumed for nsRBNS): 25 mM Tris pH 7.5, 150 mM KCl, 3 mM MgCl2, 0.01% Triton X-100, 500 ug/ml BSA, 20 U/ml SUPERase-In, 4 C; UNK is unkempt and MSI1 is Musashi-1; names of the RNAs are library labels; protein concentration not given here; high values mean tight binding.
For B1, the binding signal was 0.736 enrichment R.

With B2, the binding signal stood at 1.02 enrichment R.

Turning to B3, the binding signal stood at 0.975 enrichment R.

Take B4: the binding signal is 1.22 enrichment R.

Molecule B5 registered a binding signal of 1.93 enrichment R.

With B6, the binding signal came out at 0.419 enrichment R.

Molecule B7 displayed a binding signal of 1.42 enrichment R.

In turn, B8 returned a binding signal of 0.509 enrichment R.

B9 registered a binding signal of 3.58 enrichment R.

For the molecule B10, the binding signal came out at 3.61 enrichment R.

The molecule B11 yielded a binding signal of 4.04 enrichment R.

The molecule B12 showed a binding signal of 4.16 enrichment R.

B13: the binding signal is 1.12 enrichment R.

Molecule B14 yielded a binding signal of 2.98 enrichment R.
